Out of some 350,000 compounds screened, about 31,000 (8.9%) were called active. Inconclusive results (about 15%) are left out. For the sample, actives were picked, then their nearest neighbours and some compounds at random. Unmarked numbers belong to inactive results. Calls come from the whole dose curve; as a rule, active = well fitted inhibition curve with a large enough effect; inconclusive = small, poorly fitted or top-dose-only effect; inactive = no such curve, though single readings can be large or run the other way.
% is set by controls: 0 for no effect and ±100 for the full control effect; potency is the fitted concentration of half-maximal effect.

Chain of Histone-lysine N-methyltransferase EHMT2 (Homo sapiens) (Q96KQ7 913-1193 limits assumed): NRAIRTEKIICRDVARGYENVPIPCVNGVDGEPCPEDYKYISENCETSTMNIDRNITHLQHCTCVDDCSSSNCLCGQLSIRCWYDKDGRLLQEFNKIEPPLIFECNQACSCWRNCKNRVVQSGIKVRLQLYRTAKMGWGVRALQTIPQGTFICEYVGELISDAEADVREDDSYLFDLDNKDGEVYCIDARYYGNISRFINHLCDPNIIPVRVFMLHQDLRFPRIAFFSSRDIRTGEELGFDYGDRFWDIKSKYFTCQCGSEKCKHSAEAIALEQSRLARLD

The target of this assay is Histone-lysine N-methyltransferase EHMT2 (Homo sapiens) (UniProt Q96KQ7). As to the kind of experiment: qHTS Assay for Inhibitors of Histone Lysine Methyltransferase G9a. Note: nearly all actives have a fitted effect of over 75% in size. The note with it: G9a H3K9 monomethylation, AlphaScreen, 2 h; series mostly up to 59 µM; activity, negative = inhibition: at the top concentration. The gist of the method:
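Compounds were preincubated with 20 nM G9a for 15 min, after which biotinylated H3K9 peptide (500 nM) and SAM (20 uM) started a 2 h room-temperature reaction. Monomethylated product was quantified by antibody-based AlphaScreen chemiluminescence.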
On to `CC(C)(C)NC(=O)CSc1nnc(NC(=O)CCc2ccccc2)s1`, for which the “activity, negative = inhibition” value is 18% [at 102 µM]. Still for that read-out and setting: as for `Cc1ccc(CN2CCN(Cc3ccccc3-c3ccco3)CC2CCO)o1` (stereo not drawn), the figure is -29.6% [at 102 µM]; as for `COc1ccc(CN2CCN(Cc3cn(C)nc3-c3ccccc3)CC2CCO)c(C)c1C` (stereo not drawn), 11% [at 102 µM]. As for `CCOC(=O)c1c(NC(=O)CSc2cn(CC)c3ccccc23)sc2c1CCC2`, the Potency was 56.2 µM (active).

Regarding `CC1CN(C(=O)c2ccccc2NS(=O)(=O)c2cccc([N+](=O)[O-])c2)CC(C)O1` (stereo not drawn), the “activity, negative = inhibition” value is 18.8%.

Turning to `COc1ccccc1NC(=O)c1ccc(N2CC3CC(C2)c2cccc(=O)n2C3)c(NC(=O)c2cccnc2)c1` (stereo not drawn), the Potency is 15.8 µM (active). Still for that read-out and setting: then `CN(C)CCOCCOc1ccc(Cl)c2ccccc12`, with 14.1 µM (active).

On to `CN(C(=O)COC(=O)c1cc(=O)[nH]c2ccccc12)C1CCCCC1`, for which the activity, negative = inhibition was -20.6% [at 2.33 µM]. On the same count and under the same terms, then `CCN(CC)c1ccc(NC(=O)CN2C(=O)NC3(CCc4ccccc43)C2=O)cc1` (stereo not drawn), with 79.1% [at 12.7 µM].

Take `CC(C)(CCl)C(=O)Nc1ccc(Sc2ccc(F)cc2)cc1`: the “activity, negative = inhibition” value is -58.2% [at 2.33 µM]. As to `COC(=O)c1cc(Oc2ccc(S(=O)(=O)N3CCOCC3)cc2[N+](=O)[O-])cc(C(=O)OC)c1`, the “activity, negative = inhibition” value is 19.1% [at 12.7 µM].

Regarding `O=C(c1ccc2c(c1)N(Cc1ccccc1)C(=O)c1ccccc1S2(=O)=O)N1CCCC1`, the “activity, negative = inhibition” value was -26.6%. Still for that read-out and setting: as for `Cc1ccc(CN(C(=O)COc2ccc(Cl)cc2C)C2CCS(=O)(=O)C2)o1` (stereo not drawn), the figure is -30%; as for `COc1ccccc1-n1cn[nH]c1=S`, -42.9% [at 12.7 µM]; as for `CCOC(=O)Cc1csc(NC(=O)Nc2ccccc2)n1`, 6.91%. Regarding `CCOc1ccc(S(=O)(=O)N2CCN(C(=S)NCC3CCCO3)CC2)cc1` (stereo not drawn), the “activity, negative = inhibition” value was -5.51% [at 102 µM].

Consider `O=C(Cc1ccc(-c2ccccc2)cc1)NC(c1ccccc1)c1ccccc1`, for which the Potency is 7.08 µM (active). Regarding `C=CCNc1nc(N)c([N+](=O)[O-])c(NC2CCCCC2)n1`, the “activity, negative = inhibition” value was -5.17% [at 102 µM]. The same measure, in the same setting: then `CNC(=S)N1CCN(c2ccccn2)CC1`, with 20.4%; and `N#Cc1ccc(C2=CC(=O)C[C@H](c3ccc(Cl)cc3)C2)cc1`, with -28.8% [at 0.501 µM]; and `Cc1ccsc1C(=O)NCCc1ccco1`, with -0.499% [at 12.7 µM]. Regarding `COc1ccc(C(=O)NCc2ccc(Cl)cc2)cc1S(=O)(=O)N1CCCC1`, the “activity, negative = inhibition” value is -2.17% [at 12.7 µM].

Consider `CCOc1ccccc1NC(=O)Cn1c(=O)n(Cc2ccco2)c(=O)c2sc3ccccc3c21`, for which the “activity, negative = inhibition” value was -6.87%. The same measure, in the same setting: then `O=C(NCCc1c[nH]c2ccccc12)C1CCN(Cc2ccc(Br)cc2)CC1`, with -6.03%. On to `Cc1noc(NS(=O)(=O)c2ccc(N/C=C/C(=O)c3ccccc3)cc2)c1C`, for which the activity, negative = inhibition was -38.3% [at 2.33 µM]. With `O=C(CSc1nnc(CNC(=O)c2ccccc2)n1-c1ccc(F)cc1)Nc1ccccc1F`, the “activity, negative = inhibition” value was -18.3%. `Cc1cc(=O)[nH]c(SCC(=O)Nc2ccc(Br)cc2)n1`: the “activity, negative = inhibition” value is 10.1% [at 12.7 µM]. Take `Cc1cccc(N2C(=O)C3C(c4ccccc4)OC4(C(=O)c5ccccc5C4=O)C3C2=O)c1` (stereo not drawn): the “activity, negative = inhibition” value is -13.5%.

Take `Cc1occc1-c1nnc(SCC(=O)NC2CCCCC2)o1`: the activity, negative = inhibition is 9.17% [at 12.7 µM]. Turning to `CCOC(=O)c1ccc(NC(=S)N2CCN(c3ccccn3)CC2)cc1`, the “activity, negative = inhibition” value was 0.189% [at 102 µM]. Take `COc1ccc(OC)c2[nH]c(=O)c(CCNC(=O)C(=O)c3c[nH]c4ccccc34)cc12`: the Potency is 50.1 µM (active). `CCOC(=O)c1oc2c(CN3CCN(C)CC3)c(O)ccc2c(=O)c1-c1ccc(Br)cc1`: the “activity, negative = inhibition” value was -3.73%. Still for that read-out and setting: as for `COc1cc(OC)cc(-c2nc3nc(C)c(CCC(=O)Nc4ccc(C)cc4)c(C)n3n2)c1`, the figure is 6.77%.

As to `O=C(O)CCC(=O)NCc1ccc2[nH]c3c(c2c1)CCCC3`, the Potency is 50.1 µM (active).

On to `CCc1ccc(OCC(=O)N(Cc2ccccc2)C2CCS(=O)(=O)C2)cc1` (stereo not drawn), for which the “activity, negative = inhibition” value is 21.1% [at 102 µM]. With `O=C(COC(=O)c1ccc(F)cc1F)Nc1ncccn1`, the Potency is 35.5 µM (active).

For `COc1ccccc1-n1ccnc1SCC(=O)NC(C)(C)C`, the “activity, negative = inhibition” value was 19.7% [at 102 µM]. Still for that read-out and setting: as for `O=C(Nc1ccc(C(=O)OCc2cc(=O)n3nc(C4CC4)sc3n2)cc1)c1ccc(F)cc1`, the figure is 7.88% [at 12.7 µM]. In the case of `CCc1n[nH]c(=S)n1/N=C/c1c[nH]c2ccc(Br)cc12`, the Potency was 8.91 µM (active).

Take `O=C(N[C@@H](Cc1c[nH]c2ccccc12)C(=O)O)OCC1c2ccccc2-c2ccccc21`: the “activity, negative = inhibition” value is -0.61% [at 0.501 µM].

`O=C(CSc1nnc(-c2cnccn2)n1Cc1ccco1)c1ccc(Cl)c(Cl)c1`: the Potency was 50.1 µM (active).

For `CCOCCc1nn2c(=O)cc(COC(=O)CNC(=O)c3ccc(C(C)(C)C)cc3)nc2s1`, the “activity, negative = inhibition” value is 27.8%. Take `CCOC(=O)C1CCCN(C(=O)/C=C/c2ccc(OC)cc2)C1` (stereo not drawn): the “activity, negative = inhibition” value was -38% [at 102 µM].

As for `COC(=O)/C=C\C(=O)Nc1cccc([N+](=O)[O-])c1`, the Potency was 1.41 µM (active).

`CN(C)C(=O)c1ccc(NC(=O)COC(=O)c2cc3c(s2)CCCCC3)cc1`: the Potency is 3.55 µM (active). Turning to `O=C(Nc1cc(C(F)(F)F)ccc1Cl)c1ccc2c(c1)CCN2S(=O)(=O)c1ccccc1`, the “activity, negative = inhibition” value is 4.92%. Same read-out and setting: then `CCc1ccccc1NC(=O)CN(C)C(=O)COc1ccc(C)nc1[N+](=O)[O-]`, with 23%; and `O=C(NCCc1ccc(Cl)cc1)c1ccc2nc(CCc3ccccc3)oc2c1`, with -0.672%.

The values are drawn from PubChem BioAssay AID504332 (National Center for Advancing Translational Sciences (NCATS), 2011).
